Records with an inconclusive call do not appear. The source made the active and inactive calls. Unless noted, calls come from the whole dose curve; as a rule, active = well fitted curve in the direction sought with a large enough effect in the repeat runs; inconclusive = weak or mixed curves; inactive = no such curve, though single readings can be large; an effect the other way counts as inactive or inconclusive.
Experiments:
[1] = target: Thyrotropin-releasing hormone receptor (Homo sapiens) (UniProt P34981); experiment: qHTS assay to identify small molecule agonists of the thyrotropin-releasing hormone receptor (TRHR) signaling pathway (AID 1346891; calls by dose curve;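 note: HEK293 cells expressing TRHR with calcium dye readout; series mostly up to about 58 µM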)
Sequence of Thyrotropin-releasing hormone receptor (Homo sapiens) (P34981 whole entry, looked up): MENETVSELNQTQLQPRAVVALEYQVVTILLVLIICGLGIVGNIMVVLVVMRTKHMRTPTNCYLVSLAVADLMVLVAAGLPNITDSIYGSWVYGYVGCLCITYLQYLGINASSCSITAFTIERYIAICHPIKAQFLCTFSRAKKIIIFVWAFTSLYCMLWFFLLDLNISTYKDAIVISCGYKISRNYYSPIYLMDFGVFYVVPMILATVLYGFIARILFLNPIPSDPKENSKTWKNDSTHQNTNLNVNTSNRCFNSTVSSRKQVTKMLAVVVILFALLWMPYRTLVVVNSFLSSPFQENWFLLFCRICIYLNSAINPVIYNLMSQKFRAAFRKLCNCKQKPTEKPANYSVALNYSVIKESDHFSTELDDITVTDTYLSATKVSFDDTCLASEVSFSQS
In short: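 Overnight-plated (18 h, 37 °C, 5% CO2) TRHR-Hek293 cells; 2 h calcium dye at 37 °C; compound in DMSO; 3-min kinetic fluorescence read.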

[2] = Human pregnane X receptor (PXR) small molecule agonists, qHTS cell viability counter screen (AID 1346977); note: nearly all actives have a fitted effect of over 50% in size
In short: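 After a 5hr pre-incubation, PXR-Luc HepG2 cells received compounds plus positive control in DMSO and were kept 24hr at 37C. Cell viability was quantified by fluorescence from CellTiter-Fluor added for the final hour.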

[3] = Caspase-3/7 induction in HepG2 cells by small molecules, qHTS assay (AID 1346978); note: nearly all actives have a fitted effect of over 15% in size
In short: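 Caspase-3/7 induction was measured by Caspase-Glo 3/7 luminescence (30 min, room temperature) after a 17 hr compound exposure of wild-type HepG2 cells seeded at 2,000 per well and pre-incubated 5 hr.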

[4] = Caspase-3/7 induction in CHO-K1 cells by small molecules, qHTS cell viability counter screen (AID 1346979); note: nearly all actives have a fitted effect of over 35% in size
In short: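 Multiplexed with Caspase-Glo 3/7 in CHO-K1 cells, this counter screen added CellTiter-Fluor after 16hr of compound exposure and recorded fluorescence 1hr later.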

[5] = Caspase-3/7 induction in CHO-K1 cells by small molecules, qHTS assay (AID 1346980); note: nearly all actives have a fitted effect of over 15% in size
In short: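 Luminescent Caspase-Glo 3/7 read (30min, room temperature) quantified apoptosis induction. Cells were wild-type CHO-K1, treated with compound for 17hr at 37 C and 5% CO2.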

[6] = Caspase-3/7 induction in HepG2 cells by small molecules, qHTS cell viability counter screen (AID 1346981); note: series mostly up to about 92 µM; nearly all actives have a fitted effect of over 30% in size
In short: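 The parent HepG2 line is plated at 2,000 cells per well and rested 5 hr before compound pinning from DMSO stocks. Following a 16-hr treatment at 37 C, a fluorogenic live-cell substrate (CellTiter-Fluor) reports viability after 1 hr.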

[7] = target: Nuclear receptor subfamily 1 group I member 2 (Homo sapiens) (UniProt O75469); experiment: Human pregnane X receptor (PXR) small molecule agonists, qHTS assay (AID 1346982); note: nearly all actives have a fitted effect of over 35% in size; note: potency is the fitted concentration of half-maximal effect
Sequence of Nuclear receptor subfamily 1 group I member 2 (Homo sapiens) (O75469 whole entry, looked up): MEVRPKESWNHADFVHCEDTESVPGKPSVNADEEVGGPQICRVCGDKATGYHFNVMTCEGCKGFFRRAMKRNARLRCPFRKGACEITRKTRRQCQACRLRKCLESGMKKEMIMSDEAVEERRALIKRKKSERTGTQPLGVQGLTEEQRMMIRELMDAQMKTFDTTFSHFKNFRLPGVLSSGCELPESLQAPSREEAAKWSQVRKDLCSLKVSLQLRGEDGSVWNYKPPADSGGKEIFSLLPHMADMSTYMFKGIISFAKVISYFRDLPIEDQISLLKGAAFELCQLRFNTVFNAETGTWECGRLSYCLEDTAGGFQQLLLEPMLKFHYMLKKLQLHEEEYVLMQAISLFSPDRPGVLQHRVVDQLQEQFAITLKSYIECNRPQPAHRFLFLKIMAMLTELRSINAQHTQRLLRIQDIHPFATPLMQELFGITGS
In short: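 After plating in 5% charcoal-stripped FBS and a 5 hr rest, PXR-Luc HepG2 cells received compounds in DMSO. Following 24 hr at 37 C, ONE-Glo was added and light output read.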

[8] = target: Nuclear receptor subfamily 1 group I member 2 (Rattus norvegicus) (UniProt Q9R1A7); experiment: Rat pregnane X receptor (rPXR) activation by small molecules, qHTS assay (AID 1346983); settings: rPXR luciferase reporter cells, One-Glo luminescence, 24 h; hits give high values; note: nearly all actives have a fitted effect of over 20% in size
Sequence of Nuclear receptor subfamily 1 group I member 2 (Rattus norvegicus) (Q9R1A7 whole entry, looked up): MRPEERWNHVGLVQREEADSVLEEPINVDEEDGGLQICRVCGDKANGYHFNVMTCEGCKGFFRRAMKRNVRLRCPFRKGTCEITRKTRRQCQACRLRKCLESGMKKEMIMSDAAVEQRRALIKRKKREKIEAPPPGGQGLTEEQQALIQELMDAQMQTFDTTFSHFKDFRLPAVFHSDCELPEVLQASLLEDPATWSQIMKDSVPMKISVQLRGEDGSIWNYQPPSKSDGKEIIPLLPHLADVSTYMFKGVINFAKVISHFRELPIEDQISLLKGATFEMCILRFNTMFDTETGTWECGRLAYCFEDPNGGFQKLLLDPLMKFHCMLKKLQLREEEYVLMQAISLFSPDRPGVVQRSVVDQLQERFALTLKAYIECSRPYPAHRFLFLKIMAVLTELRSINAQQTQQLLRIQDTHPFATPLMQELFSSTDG
In short: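 Luminescent readout (One-Glo luciferase, 30 min room temperature) followed 24 hr compound treatment at 37 C of rPXR cells plated 2,000 per well and preincubated 5hr; qHTS format with compounds delivered in DMSO.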

[9] = target: Nuclear receptor subfamily 1 group I member 2 (Homo sapiens) (UniProt O75469); experiment: CYP3A4 induction through human pregnane X receptor (PXR) by small molecules, qHTS assay (AID 1346984); note: nearly all actives have a fitted effect of over 40% in size; note: potency is the fitted concentration of half-maximal effect
In short: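 Human PXR activation is tracked via CYP3A4 promoter-luciferase in DPX-2 (HepG2) cells. Compounds treat cells for 24hr at 37C, and luminescence is read after One-Glo.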

[10] = target: Nuclear receptor subfamily 1 group I member 2 (Homo sapiens) (UniProt O75469); experiment: Human pregnane X receptor (PXR) activation by small molecules, qHTS assay (AID 1346985); note: nearly all actives have a fitted effect of over 40% in size; note: potency is the fitted concentration of half-maximal effect
In short: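 DPX-2 cells (HepG2 co-transfected with a PXR response element and a CYP3A4-promoter luciferase construct) were seeded at 2,000 per well, rested 5 hr at 37C, then exposed to DMSO-dissolved compounds for 24 hr. Activation was read as luciferase luminescence.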

[11] = target: Cytochrome P450 2D6 (Homo sapiens) (UniProt P10635); experiment: Cytochrome P450 Family 2 Subfamily D Member 6 (CYP2D6) small molecule antagonists: luciferase reporter qHTS assay (AID 1671196); note: nearly all actives have a fitted effect of over 50% in size; note: potency is the fitted concentration of half-maximal effect; for activity change, negative = inhibition: series mostly up to about 120 µM
Sequence of Cytochrome P450 2D6 (Homo sapiens) (P10635 whole entry, looked up): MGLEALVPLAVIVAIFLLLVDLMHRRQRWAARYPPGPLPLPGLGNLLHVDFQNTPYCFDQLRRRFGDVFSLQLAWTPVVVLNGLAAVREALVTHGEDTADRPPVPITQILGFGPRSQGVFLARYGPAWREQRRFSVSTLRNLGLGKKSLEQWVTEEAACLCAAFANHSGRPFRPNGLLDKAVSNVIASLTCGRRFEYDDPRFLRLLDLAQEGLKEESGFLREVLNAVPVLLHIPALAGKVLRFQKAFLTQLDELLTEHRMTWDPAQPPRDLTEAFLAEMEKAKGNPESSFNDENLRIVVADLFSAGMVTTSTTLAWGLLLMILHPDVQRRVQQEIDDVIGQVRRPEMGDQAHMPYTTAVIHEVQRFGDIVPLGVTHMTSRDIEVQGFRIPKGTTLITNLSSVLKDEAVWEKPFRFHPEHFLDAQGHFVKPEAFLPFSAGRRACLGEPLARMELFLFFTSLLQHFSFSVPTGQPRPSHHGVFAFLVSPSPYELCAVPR
In short: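 Quantitative HTS of Tox21 chemicals against CYP2D6 using a luminescent proluciferin substrate. After NADPH addition, 1 h room-temperature reaction; luminescence recorded 20 min post detection reagent.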

[12] = target: Cytochrome P450 2C9 (Homo sapiens) (UniProt P11712); experiment: Cytochrome P450 Family 2 Subfamily C Member 9 (CYP2C9) small molecule antagonists: luciferase reporter qHTS assay (AID 1671198); note: series mostly up to about 120 µM; nearly all actives have a fitted effect of over 50% in size
Sequence of Cytochrome P450 2C9 (Homo sapiens) (P11712 whole entry, looked up): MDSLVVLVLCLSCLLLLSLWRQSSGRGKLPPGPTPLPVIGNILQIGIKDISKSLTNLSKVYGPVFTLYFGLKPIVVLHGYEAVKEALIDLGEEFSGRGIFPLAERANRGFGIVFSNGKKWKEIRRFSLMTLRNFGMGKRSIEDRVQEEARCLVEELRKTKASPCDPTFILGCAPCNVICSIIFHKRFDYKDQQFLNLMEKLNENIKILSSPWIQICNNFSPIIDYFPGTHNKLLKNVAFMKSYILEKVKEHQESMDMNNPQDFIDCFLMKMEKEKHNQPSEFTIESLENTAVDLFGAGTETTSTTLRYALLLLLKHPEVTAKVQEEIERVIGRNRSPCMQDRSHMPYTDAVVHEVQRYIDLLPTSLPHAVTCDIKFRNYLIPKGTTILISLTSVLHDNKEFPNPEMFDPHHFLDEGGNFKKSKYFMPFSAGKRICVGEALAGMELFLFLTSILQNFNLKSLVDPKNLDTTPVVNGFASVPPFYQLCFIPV
In short: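 Enzyme-substrate mix preincubated with compound 10 min at room temperature; reaction started with NADPH regeneration solution, 1 h 37C. Luminescent luciferin product read after 20 min detection reagent.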

[13] = target: Cytochrome P450 1A2 (Homo sapiens) (UniProt P05177); experiment: Cytochrome P450 Family 1 Subfamily A Member 2 (CYP1A2) small molecule antagonists: luciferase reporter qHTS assay (AID 1671199); note: nearly all actives have a fitted effect of over 50% in size; note: potency is the fitted concentration of half-maximal effect; for activity change, negative = inhibition: series mostly up to about 120 µM
Sequence of Cytochrome P450 1A2 (Homo sapiens) (P05177 whole entry, looked up): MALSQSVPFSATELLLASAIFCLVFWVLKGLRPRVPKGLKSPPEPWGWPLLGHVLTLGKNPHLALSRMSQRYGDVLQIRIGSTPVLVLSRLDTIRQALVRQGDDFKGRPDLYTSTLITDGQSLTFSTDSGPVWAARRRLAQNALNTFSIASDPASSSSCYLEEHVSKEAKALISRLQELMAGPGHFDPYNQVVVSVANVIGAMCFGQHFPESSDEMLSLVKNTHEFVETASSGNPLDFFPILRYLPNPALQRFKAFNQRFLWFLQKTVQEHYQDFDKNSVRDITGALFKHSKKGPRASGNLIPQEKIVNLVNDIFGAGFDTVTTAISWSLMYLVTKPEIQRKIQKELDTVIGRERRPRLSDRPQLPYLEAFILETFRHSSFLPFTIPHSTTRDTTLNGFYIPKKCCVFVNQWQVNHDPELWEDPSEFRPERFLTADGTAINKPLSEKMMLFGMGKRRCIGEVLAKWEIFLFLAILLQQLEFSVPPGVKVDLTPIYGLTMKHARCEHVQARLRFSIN
In short: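 Quantitative high-throughput format using the P450-Glo CYP1A2 system. Reaction initiated by NADPH regeneration solution, 1 h at room temperature, then stopped with detection reagent; luminescence measured 20 min later.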

[14] = target: Voltage-gated inwardly rectifying potassium channel KCNH2 (Homo sapiens) (UniProt Q12809); experiment: Human Ether-a-go-go-Related Gene (hERG) channel small molecule antagonists: fluorescence cell-based qHTS assay (AID 1671200)
Sequence of Voltage-gated inwardly rectifying potassium channel KCNH2 (Homo sapiens) (Q12809 whole entry, looked up): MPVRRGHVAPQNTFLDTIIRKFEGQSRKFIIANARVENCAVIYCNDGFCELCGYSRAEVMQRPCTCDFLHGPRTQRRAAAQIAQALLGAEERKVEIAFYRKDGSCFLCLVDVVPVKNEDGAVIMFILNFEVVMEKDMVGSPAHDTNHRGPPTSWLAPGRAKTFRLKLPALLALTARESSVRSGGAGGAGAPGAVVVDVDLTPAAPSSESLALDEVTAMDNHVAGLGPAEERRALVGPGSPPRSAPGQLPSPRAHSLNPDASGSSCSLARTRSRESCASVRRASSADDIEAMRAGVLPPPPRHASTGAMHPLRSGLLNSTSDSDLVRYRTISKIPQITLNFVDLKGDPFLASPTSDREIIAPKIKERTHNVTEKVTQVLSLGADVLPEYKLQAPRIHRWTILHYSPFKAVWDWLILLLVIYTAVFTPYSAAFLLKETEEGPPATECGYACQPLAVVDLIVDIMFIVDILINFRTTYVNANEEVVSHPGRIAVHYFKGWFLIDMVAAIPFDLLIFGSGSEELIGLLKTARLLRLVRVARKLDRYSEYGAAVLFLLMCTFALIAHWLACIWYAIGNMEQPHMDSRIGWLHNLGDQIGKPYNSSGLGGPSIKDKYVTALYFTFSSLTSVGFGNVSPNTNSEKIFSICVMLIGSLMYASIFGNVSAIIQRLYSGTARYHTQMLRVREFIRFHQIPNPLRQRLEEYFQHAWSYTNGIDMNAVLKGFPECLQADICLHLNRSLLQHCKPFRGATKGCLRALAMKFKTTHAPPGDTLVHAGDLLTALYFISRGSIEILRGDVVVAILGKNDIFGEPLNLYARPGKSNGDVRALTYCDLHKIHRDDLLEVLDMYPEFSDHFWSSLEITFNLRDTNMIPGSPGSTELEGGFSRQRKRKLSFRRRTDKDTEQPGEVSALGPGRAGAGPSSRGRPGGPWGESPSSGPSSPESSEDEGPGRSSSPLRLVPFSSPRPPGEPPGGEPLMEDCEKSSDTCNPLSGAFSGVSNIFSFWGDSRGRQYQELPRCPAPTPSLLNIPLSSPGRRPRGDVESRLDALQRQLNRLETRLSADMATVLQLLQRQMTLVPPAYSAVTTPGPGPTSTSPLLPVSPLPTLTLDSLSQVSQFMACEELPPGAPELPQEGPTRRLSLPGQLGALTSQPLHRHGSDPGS
In short: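 Cell line hERG-U2OS; dye FluxOR II, 1 h RT dark; Tl+ stimulus; ex 480/em 540 nm, read each second for 2 min.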

[15] = target: Cytochrome P450 3A4 (Homo sapiens) (UniProt P08684); experiment: Cytochrome P450 Family 3 Subfamily A Member 4 (CYP3A4) small molecule antagonists: luciferase reporter qHTS assay (AID 1671201)
Sequence of Cytochrome P450 3A4 (Homo sapiens) (P08684 whole entry, looked up): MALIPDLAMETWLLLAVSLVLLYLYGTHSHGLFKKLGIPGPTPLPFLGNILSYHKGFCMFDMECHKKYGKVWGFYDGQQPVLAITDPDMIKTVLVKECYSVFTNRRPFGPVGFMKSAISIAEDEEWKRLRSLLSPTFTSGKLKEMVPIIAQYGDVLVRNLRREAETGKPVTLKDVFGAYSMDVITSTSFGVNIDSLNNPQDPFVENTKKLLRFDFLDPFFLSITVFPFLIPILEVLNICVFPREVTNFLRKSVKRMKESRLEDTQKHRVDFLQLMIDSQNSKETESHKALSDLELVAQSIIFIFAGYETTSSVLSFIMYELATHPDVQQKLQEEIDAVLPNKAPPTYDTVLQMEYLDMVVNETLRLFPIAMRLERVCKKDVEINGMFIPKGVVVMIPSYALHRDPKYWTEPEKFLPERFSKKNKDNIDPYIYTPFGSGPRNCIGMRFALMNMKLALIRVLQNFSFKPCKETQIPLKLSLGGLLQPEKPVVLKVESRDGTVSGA
In short: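 Room-temperature assay throughout: 10 min compound–enzyme/substrate preincubation, 1 h reaction after NADPH regeneration solution, 20 min detection. Luciferin formed from proluciferin substrate is quantified by luminescence.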

[16] = target: Cytochrome P450 2C19 (Homo sapiens) (UniProt P33261); experiment: Cytochrome P450 Family 2 Subfamily C Member 19 (CYP2C19) small molecule antagonists: luciferase reporter qHTS assay (AID 1671197); note: series mostly up to about 120 µM; nearly all actives have a fitted effect of over 65% in size
Sequence of Cytochrome P450 2C19 (Homo sapiens) (P33261 whole entry, looked up): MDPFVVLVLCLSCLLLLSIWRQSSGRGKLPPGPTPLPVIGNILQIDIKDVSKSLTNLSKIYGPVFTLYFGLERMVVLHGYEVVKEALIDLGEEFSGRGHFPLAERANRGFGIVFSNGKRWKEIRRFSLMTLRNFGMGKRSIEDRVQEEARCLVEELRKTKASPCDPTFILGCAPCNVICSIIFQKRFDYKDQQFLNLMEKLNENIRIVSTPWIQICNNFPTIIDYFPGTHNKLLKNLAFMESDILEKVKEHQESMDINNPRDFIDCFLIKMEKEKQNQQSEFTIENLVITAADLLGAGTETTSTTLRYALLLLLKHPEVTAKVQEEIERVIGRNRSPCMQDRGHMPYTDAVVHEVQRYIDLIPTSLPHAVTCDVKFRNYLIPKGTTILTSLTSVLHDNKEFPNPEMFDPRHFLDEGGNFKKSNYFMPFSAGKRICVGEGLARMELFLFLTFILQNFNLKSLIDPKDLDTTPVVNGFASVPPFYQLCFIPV
In short: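 Relative luminescence units recorded 20 min after the detection reagent stopped a 1 h, 37C CYP2C19 reaction on proluciferin substrate, which was started by NADPH regeneration following 10 min room-temperature compound preincubation; ketoconazole positive control.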
% is set by controls: 0 for no effect and ±100 for the full control effect.

FC(F)OC(Cl)C(F)(F)F (stereo not given)
active: Potency [13] 39.9 µM
inactive: outcome [1] | Potency [2] | Potency [3] | Potency [4] | outcome [5] | Potency [6] | Potency [7] | max activation [8] -3.14% | Potency [9] | Potency [10] | Potency [11] | Potency [12] | Potency [14] | Potency [15]

CCO/C([O-])=N/c1c[n+](N2CCOCC2)no1
inactive: outcome [1] | Potency [2] | Potency [3] | Potency [4] | outcome [5] | Potency [6] | Potency [7] | max activation [8] 0.703% | Potency [9] | Potency [10] | Potency [11] | Potency [16] | Potency [12] | Potency [13] | Potency [14] | Potency [15]

N[C@@H](C(=O)N[C@@H]1C(=O)N2C(C(=O)O)=C(Cl)CS[C@H]12)c1ccccc1
inactive: activation [1] -0.0304% [at 5.23 µM] | activity change, negative = cytotoxicity [2] 4.82% [at 8.39 µM] | caspase activation [3] 0.709% [at 8.39 µM] | activity change, negative = cytotoxicity [4] 1.61% [at 8.39 µM] | caspase-3/7 activation [5] -1.31% [at 8.39 µM] | activity change, negative = cytotoxicity [6] 4.06% [at 8.39 µM] | activation [7] -7.63% [at 8.39 µM] | max activation [8] -2.39% | Potency [9] | Potency [10] | activity change, negative = inhibition [11] -15.8% [at 10.5 µM] | activity change, negative = inhibition [16] 33.2% [at 10.5 µM] | activity change, negative = inhibition [12] -2.01% [at 10.5 µM] | activity change, negative = inhibition [13] 7.47% [at 10.5 µM] | activity change, negative = inhibition [14] -6.12% [at 6.97 µM]

CC(C)c1cc2c(cc1S(=O)(=O)O)[C@@]1(C)CCC[C@@](C)(C(=O)O)[C@@H]1CC2
inactive: outcome [1] | Potency [2] | Potency [3] | Potency [4] | outcome [5] | Potency [6] | Potency [7] | max activation [8] 2.4% | Potency [9] | Potency [10] | Potency [11] | Potency [16] | Potency [12] | Potency [14] | Potency [15]

CC(C)NCCCC1(C(N)=O)c2ccccc2-c2ccccc21
active: Potency [7] 23.7 µM | Potency [11] 2.45 µM
inactive: outcome [1] | Potency [2] | Potency [3] | Potency [4] | outcome [5] | Potency [6] | Potency [16]

O=C(CCCN1CCC(O)(c2cccc(C(F)(F)F)c2)CC1)c1ccc(F)cc1
inactive: outcome [1] | Potency [2] | Potency [3] | Potency [4] | outcome [5] | Potency [6] | Potency [7] | max activation [8] 1.11% | Potency [16] | Potency [12] | Potency [13] | Potency [15]
active: Potency [9] 4.47 µM | Potency [10] 12.6 µM

Cc1c(NC(C)C)c(=O)n(-c2ccccc2)n1C
inactive: outcome [1] | Potency [2] | Potency [3] | Potency [4] | outcome [5] | Potency [6] | Potency [7] | max activation [8] -1.85% | Potency [9] | Potency [10] | Potency [16] | Potency [12] | Potency [14] | Potency [15]
active: Potency [13] 28.8 µM

N[C@H]1CN(c2c(F)cc3c(=O)c(C(=O)O)cn(C4C[C@H]4F)c3c2Cl)CC12CC2 (stereo not given in full)
inactive: outcome [1] | Potency [2] | Potency [3] | Potency [4] | outcome [5] | Potency [6] | Potency [7] | Potency [11] | Potency [16] | Potency [12] | Potency [13]

Source: PubChem BioAssay (Tox21)
